{"source": "the OligoGym collection"}
{"target": "MARCH9", "assay": "pooled miR-30 sensor sort-seq; sequence = guide strand", "settings": "shRNA"}
{"sequence": "TAATTTAGGACCTTCCACTGCT", "sensor-assay potency score (higher = more potent)": 0.933}
{"sequence": "TTGTCCAGCTGGTACCTCCAGC", "sensor-assay potency score (higher = more potent)": -0.754}
{"sequence": "TAGTACTCCTCCTCGTCGCCGT", "sensor-assay potency score (higher = more potent)": -0.394}
{"target": "MAST4", "assay": "pooled miR-30 sensor sort-seq; sequence = guide strand", "settings": "shRNA"}
{"sequence": "TTGCTTTTCACCAACAGCGGAC", "sensor-assay potency score (higher = more potent)": -0.756}
{"sequence": "TAGGTAGTAAAATTCTTCCGGA", "sensor-assay potency score (higher = more potent)": 0.168}
{"sequence": "TTTGCTTTTCACCAACAGCGGA", "sensor-assay potency score (higher = more potent)": -0.849}
{"sequence": "TTCACATCGGAGAAGCTCCTTG", "sensor-assay potency score (higher = more potent)": -0.392}
{"sequence": "TAACTGATGCAACTTCTCCTGG", "sensor-assay potency score (higher = more potent)": -0.165}
{"sequence": "TTTCTTTCGGAGGTAATCGATG", "sensor-assay potency score (higher = more potent)": -1.18}
{"sequence": "TTTGTCCACAGAGTCTTCCTTC", "sensor-assay potency score (higher = more potent)": 0.0254}
{"sequence": "TTCTGTGCTTTCTAATCGCTGC", "sensor-assay potency score (higher = more potent)": 0.164}
{"sequence": "TTGGCCTTCAGCTTGTCGCGGT", "sensor-assay potency score (higher = more potent)": 0.119}
{"sequence": "TTGCTAATCAATTTAATCGTTT", "sensor-assay potency score (higher = more potent)": -0.519}
{"sequence": "TATACTTCAGTGATTTTCCAGG", "sensor-assay potency score (higher = more potent)": -0.751}
{"sequence": "TTGCCTATTAAGCTTTTCCGGT", "sensor-assay potency score (higher = more potent)": -0.995}
{"target": "MATR3", "assay": "pooled miR-30 sensor sort-seq; sequence = guide strand", "settings": "shRNA"}
{"sequence": "TTGCTTTTGATCAAACTTCTGA", "sensor-assay potency score (higher = more potent)": -0.275}
{"sequence": "TAAGCTTTTTCTTTGCTGCTGC", "sensor-assay potency score (higher = more potent)": 0.692}
{"sequence": "TTCACTTGTATCTTTGTTGGGA", "sensor-assay potency score (higher = more potent)": 0.73}
{"sequence": "TTGAACTCTCAGTCTTCTGGGA", "sensor-assay potency score (higher = more potent)": 0.368}
{"sequence": "TTCTTGTTCTTTACCTTCGGTT", "sensor-assay potency score (higher = more potent)": -0.715}
{"sequence": "TTTCTCACCATCTTCACCGGAC", "sensor-assay potency score (higher = more potent)": -0.137}
{"sequence": "TTGTGTAATAATCCACTGCGGC", "sensor-assay potency score (higher = more potent)": -0.905}
{"sequence": "TTTCTCAGACAGGTCAACCTTC", "sensor-assay potency score (higher = more potent)": 0.61}
{"sequence": "TTCGGTTGAACTCTCAGTCTTC", "sensor-assay potency score (higher = more potent)": 0.606}
{"sequence": "TATACCAACAGGAACATTGGGC", "sensor-assay potency score (higher = more potent)": 0.454}
{"sequence": "TATTCTTTGCAACTTCTTCATT", "sensor-assay potency score (higher = more potent)": -0.992}
{"sequence": "TTGATCAAACTTCTGATCTGGC", "sensor-assay potency score (higher = more potent)": 0.816}
{"target": "MBD3", "assay": "pooled miR-30 sensor sort-seq; sequence = guide strand", "settings": "shRNA"}
{"sequence": "TCGTCGGTCACCATGAAGGCTT", "sensor-assay potency score (higher = more potent)": -0.866}
{"sequence": "TTGCTGCGGAACTTCTTCCCGC", "sensor-assay potency score (higher = more potent)": -0.815}
{"sequence": "TTGGGGAGGTCCATGGTCTTGA", "sensor-assay potency score (higher = more potent)": -0.977}
{"sequence": "ATCAGCATCTTGCCCGTGCGGA", "sensor-assay potency score (higher = more potent)": -0.991}
{"sequence": "TTGCTCATCAGCATCTTGCCCG", "sensor-assay potency score (higher = more potent)": -0.234}
{"sequence": "ATCTTGCTCATCAGCATCTTGC", "sensor-assay potency score (higher = more potent)": -1.63}
{"sequence": "TTCTTCTCCCAGAAGAGCTGGC", "sensor-assay potency score (higher = more potent)": -0.362}
{"sequence": "TTGAAGATGGACGCCGTCTGGC", "sensor-assay potency score (higher = more potent)": -0.445}
{"sequence": "TAATCTTGGTCACCGGCTGCTT", "sensor-assay potency score (higher = more potent)": -0.615}
{"sequence": "TCGTCGTCGTCCTCAGCGCAGG", "sensor-assay potency score (higher = more potent)": -1.74}
{"sequence": "TTGGTAATCTTGGTCACCGGCT", "sensor-assay potency score (higher = more potent)": -0.729}
{"sequence": "TCGCTCTTGACCTTGTTGCTGG", "sensor-assay potency score (higher = more potent)": -0.788}
